HT1080NT lethal = kills 2HG-producing HT-1080-NT fibrosarcoma cells; AID 686970; HT-1080-NT fibrosarcoma viability, CellTiter-Glo ATP luminescence, 48 h; 1.6% of 360,000 active; Potency, µM (highest dose often 46.1 µM), for the others: top-dose activity, negative = less viability, most hits filed as cytotoxic;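 note: NT is the 2HG producing partner of a matched IDH1 knockdown line; 0% = DMSO-treated cells and -100% = media-only wells without cells; nearly all actives have a fitted effect of over 55% in size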
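Compounds were tested in concentration-response format on HT-1080-NT cells for 48 hours at 37 degrees C. Cell viability came from CellTiter-Glo luminescence; curves were classified by r2, response magnitude and activity.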
HT1080 IDH1KD tx = HT-1080 IDH1 knockdown cell toxicity (counter line); HT-1080 IDH1 knockdown viability, ATP luminescence, 48 h; Potency, µM (doses to about 46.1 µM), inactives show at the highest dose activity, negative = toxicity, most hits filed as cytotoxic; 2% of 360,000 active; AID 686971;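 note: 0% = DMSO wells and -100% = cell-free medium wells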
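HT-1080-IDH1KD cells (IDH1 knocked down), 750/well in RPMI with 5% FBS, treated with compound 48 h at 37 degrees C. Viability by CellTiter-Glo luminescence, normalised to DMSO and no-cell wells; concentration-response curves classed.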
TGFb SMAD3 inh = inhibitors of TGF-b signaling | HepG2 CAGA-GFP TGF-b/SMAD3 reporter, GFP fluorescence, 18 h; TGF-beta stimulated, 500 pg/mL final | Potency, µM (top dose mostly 46.1 µM), for inactives: at the highest dose activity, negative = inhibition, usual class: inhibitors | 1.2% of 410,000 active; note: % is set by controls: 0 for no effect and ±100 for the full control effect; nearly all actives have a fitted effect of over 65% in size
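GFP signal (ex488/em500-530) from TGF-beta-stimulated HEPG2 CAGA-GFP cells, 500 pg/mL final, 18 h at 37 degrees C in DMEM plus 1% FBS, normalized to unstimulated and DMSO-stimulated controls.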
HepG2 viability = counter-screen for TGF-b inhibitors: cytotoxicity in HepG2 cells | HepG2 CAGA-GFP viability, ATP luminescence, 18 h | Potency, µM (highest dose often 46.1 µM), inactives show at the top dose activity change, negative = cytotoxicity, most hits filed as cytotoxic | 0.76% of 410,000 active
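CellTiter-Glo luminescence gave cytotoxicity after 18 hours at 37 degrees C. The cells were HepG2 CAGA-GFP in 1% FBS DMEM, stimulated with 500 pg/mL TGF-beta after compound addition. %Activity was normalised to no-cell wells (complete cell-killing) and DMSO (no toxicity), and curves were fitted and classified.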
ATXN2 expr inh = ATXN2 expression inhibition. 0.72% of 360,000 active. HEK-293 ATXN2-luciferase reporter, luminescence, 24 h. AID 1745845. Potency, µM (series often up to 57 µM), for inactives: top-dose activity change, negative = inhibition, most hits filed as inhibitors; note: % is set by controls: 0 for no effect and ±100 for the full control effect; nearly all actives have a fitted effect of over 55% in size
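ATXN2-luciferase reporter cells (luciferase flanked by upstream and downstream ATXN2 gene portions) were treated 24 h at 37 °C with compounds at up to 57 uM. SteadyGlo luminescence gave expression; GF-AFC fluorescence gave viability.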
ATXN viability = cell viability loss in ATXN counter-screen; 0.49% of 400,000 active; Potency, µM (highest dose often 56.7 µM), usual class: cytotoxic; S2 cells (HEK-293 line with an ATXN2-luciferase reporter) viability, CellTiter-Fluor protease fluorescence, 24 h; note: nearly all actives have a fitted effect of over 40% in size
The depositor's hits bear a star. Shown are actives, neighbours in structure and some others; about 3.8% of the full set was active somewhere. Calls come from the whole dose curve; as a rule, active = well fitted curve in the direction sought with a large enough effect; inconclusive = small, poorly fitted or top-dose-only effect, or another doubt; inactive = no such curve, though single readings can be large; an effect the other way counts as inactive or inconclusive. Potency is the fitted concentration of half-maximal effect.

Screening COc1ccc(N2C3=C(CC4=C2CCCC4=O)C(=O)CCC3)cc1 returned HT1080NT lethal -2%, HT1080 IDH1KD tx -13%, TGFb SMAD3 inh -12%, HepG2 viability 1%, ATXN2 expr inh -18% and ATXN viability inactive.
For COc1ccc(CCNC(=O)CCCn2c(=O)c3ccccc3n(Cc3cccc(Cl)c3)c2=O)cc1OC the results were TGFb SMAD3 inh 11µM*, HepG2 viability -37% and ATXN2 expr inh inconclusive.
For CCCN1CNc2c(c(=O)[nH]c(=S)n2CCc2cc(OC)cc(OC)c2)C1 the results were HT1080NT lethal 1% and HT1080 IDH1KD tx 13%.
For Cc1ccc2c(c1)c1ccc3c(c1n2C)C(=O)C=CC3=O the results were HT1080NT lethal -12%, HT1080 IDH1KD tx -1%, TGFb SMAD3 inh inconclusive, HepG2 viability -37%, ATXN2 expr inh 10µM* and ATXN viability 10µM*.
For CCc1ccccc1N(C)S(=O)(=O)c1ccc2c(c1)C(C)(C)C(=O)N2C the results were TGFb SMAD3 inh 6%, HepG2 viability -19%, ATXN2 expr inh 3% and ATXN viability inactive.
`CCOc1ccc2c(c1)ncn2Cc1ccccc1` gave HT1080NT lethal 2%, HT1080 IDH1KD tx -8%, TGFb SMAD3 inh 1%, HepG2 viability -5%, ATXN2 expr inh 33% and ATXN viability inactive.
Screening CSc1cccc(NC(=S)N(CCCN2CCCC2)Cc2cccn2Cc2ccc(Cl)cc2)c1 returned HT1080NT lethal 18µM*, HT1080 IDH1KD tx inconclusive, TGFb SMAD3 inh inconclusive, HepG2 viability -175% and ATXN2 expr inh 14µM*.
`COc1ccc(CN2CCCC(Cn3cc(C(=O)N4CCCC4)nn3)C2)c(O)c1` (stereo not drawn) gave ATXN viability inactive.
O=S(=O)(c1ccc(NC(=S)N/N=C/c2ccc(O)c(O)c2)cc1)N1CCOCC1 was read as HT1080NT lethal -4%, HT1080 IDH1KD tx -3%, TGFb SMAD3 inh inconclusive, HepG2 viability -14%, ATXN2 expr inh 1% and ATXN viability inactive.
CCc1ccc(O)c(CNCCNCc2cc(CC)ccc2O)c1 was read as HT1080NT lethal -30%, HT1080 IDH1KD tx -17%, TGFb SMAD3 inh inconclusive, HepG2 viability 16µM*, ATXN2 expr inh inconclusive and ATXN viability inconclusive.
COc1cccc2sc(Nc3nc(-c4ccncc4)cs3)nc12 was read as HT1080NT lethal 2.3µM*, HT1080 IDH1KD tx 2.3µM*, TGFb SMAD3 inh 10%, HepG2 viability 8%, ATXN2 expr inh 2% and ATXN viability inactive.
`Brc1cccc[n+]1Cc1ccc(C[n+]2ccccc2Br)cc1` gave TGFb SMAD3 inh 5% and HepG2 viability 11%.
For O=C(NC(=S)Nc1ccccc1Br)c1ccc2c(c1)OCO2 the results were HT1080NT lethal 7%, HT1080 IDH1KD tx 2%, TGFb SMAD3 inh 0%, HepG2 viability -38%, ATXN2 expr inh 25% and ATXN viability inactive.
COc1ccc(C(=O)/C=C/c2ccc(O)cc2)c(O)c1CC=C(C)C was read as HT1080NT lethal inconclusive, HT1080 IDH1KD tx 23µM*, TGFb SMAD3 inh inconclusive, HepG2 viability -82% and ATXN2 expr inh inconclusive.
Screening CC1CCN(C(=O)Cn2cc(SCc3ccccc3)c3ccccc32)CC1 returned TGFb SMAD3 inh -37% and HepG2 viability -20%.
Screening O=[N+]([O-])c1cc(S(=O)(=O)C(F)(F)F)ccc1Sc1nc2ccccc2[nH]1 returned HT1080NT lethal inconclusive, HT1080 IDH1KD tx 18µM*, TGFb SMAD3 inh inconclusive, HepG2 viability -95%, ATXN2 expr inh inconclusive and ATXN viability inconclusive.
For CN(C)CCCN(C(=O)c1ccco1)c1nc2ccc(Br)cc2s1 the results were HT1080NT lethal 23µM*, HT1080 IDH1KD tx 21µM*, TGFb SMAD3 inh 0%, HepG2 viability -72%, ATXN2 expr inh 25µM* and ATXN viability inconclusive.
For CCN1CCCC1CNC(=O)c1cnn(-c2nccc(-c3cccs3)n2)c1C(C)C (stereo not drawn) the results were ATXN viability inactive.
For CCC(CO)Oc1cc(NCc2ccc(Cl)cc2Cl)c2ncn(C(C)C)c2c1 (stereo not drawn) the results were HT1080NT lethal inconclusive, HT1080 IDH1KD tx inconclusive, TGFb SMAD3 inh 20µM*, HepG2 viability -72%, ATXN2 expr inh -3% and ATXN viability inconclusive.
Screening CCOC(=O)c1c(C)oc(=O)c(CC)c1O returned HT1080NT lethal 0%, HT1080 IDH1KD tx 1%, TGFb SMAD3 inh 0%, HepG2 viability 5% and ATXN viability inactive.
CCCOc1ccc(C2c3c(-c4ccccc4O)n[nH]c3C(=O)N2CCc2ccccc2)cc1OCC (stereo not drawn) was read as TGFb SMAD3 inh 11µM* and HepG2 viability 11µM*.
Screening COc1ccc(NC(=O)C(C)n2nc(-c3ccc(C)c(C)c3)ccc2=O)cc1OC (stereo not drawn) returned TGFb SMAD3 inh inconclusive, HepG2 viability -30%, ATXN2 expr inh -17% and ATXN viability inconclusive.
Screening S=c1[nH]cnc2scc(-c3ccc(Br)cc3)c12 returned HT1080NT lethal 21µM*, HT1080 IDH1KD tx 13µM*, TGFb SMAD3 inh -9%, HepG2 viability -23%, ATXN2 expr inh inconclusive and ATXN viability inactive.
For COC(=O)N/N=C/c1ccc([N+](=O)[O-])s1 the results were HT1080NT lethal -1%, HT1080 IDH1KD tx inconclusive, TGFb SMAD3 inh inconclusive, HepG2 viability -35%, ATXN2 expr inh -28% and ATXN viability inactive.
C[C@H](CO)N1C[C@H](C)[C@@H](CN(C)Cc2ccc(C(=O)Nc3ccccc3N)cc2)Oc2c(NC(=O)C3CCCCC3)cccc2C1=O was read as HT1080NT lethal -10%, HT1080 IDH1KD tx -1%, TGFb SMAD3 inh -25%, HepG2 viability -22%, ATXN2 expr inh inconclusive and ATXN viability 20µM*.
Screening O=C(CN1C(=O)C2(SCC(=O)N2c2cccc(Cl)c2)c2ccccc21)NCc1ccccc1 (stereo not drawn) returned TGFb SMAD3 inh -21%, HepG2 viability -12%, ATXN2 expr inh -25% and ATXN viability inactive.
`CCCCc1c(-c2ccccc2OC)ncn1CCc1cccc(Cl)c1` gave HT1080NT lethal 18µM*, HT1080 IDH1KD tx inconclusive and ATXN2 expr inh 0%.

Bioassay records: PubChem BioAssay, National Center for Advancing Translational Sciences (NCATS)
